High-throughput results from PubChem.
PKA-R1A activ – activators of PKA-R1A holoenzyme, primary screen, biochemical, fluorescence polarization, Cy5-IP20, bovine R1A, mouse PKAc; cAMP-dependent protein kinase type I-alpha regulatory subunit (Bos taurus) + …; PKA-R1A dissociation; scaled: DMSO 0%, 113 µM cGMP 100%; activation, % at 11.4 µM; 340,000 tested, 0.083% active; AID 504707, 2011;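 active = percent activation above the mean of all tested compounds plus 3 SD, cut at about 19% in these data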;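 note: higher means more PKAc released from R1A so a rise in polarization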
PKA-R2B act – activators of PKA-R2B holoenzyme, primary screen, biochemical, fluorescence polarization, Cy5-IP20, human. PKA-R2B holoenzyme dissociation; R2B truncated from residue 108, S112A mutant; 0% DMSO only, 100% 113 µM cGMP. activation, % at 11.4 µM. 340,000 tested, 0.079% active;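 active = activation above a cutoff set at the mean over all compounds plus 3 SD, cut at about 18% in these data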;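 note: higher means more holoenzyme dissociation and a rise in polarization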
VLA-4 inh – inhibition in human VLA-4 binding assay, primary screen, VLA-4 allosteric modulator project, MLPCN library, flow cytometry, VLA-4 expressing cells. 330,000 tested, 0.2% active. AID 2557, 2010. ligand binding flow cytometry. inhibition, % (about 7 µM as worked out from the volumes in the protocol); in the data active = inhibition above about 50%
CendR NRP1 mod – modulators of CendR peptide binding to NRP-1, primary screen, biochemical, fluorescence polarization, uHTS | Neuropilin-1 (Homo sapiens), O14786 | inhibition, % at 25 µM | 360,000 tested, 0.85% active | FAM-RPARPAR peptide binding to NRP-1 | AID 602438, 2012;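 active = inhibition or corrected inhibition above about 18%, plus a signal ratio from 0.5 to 1.5, limit read from the data, passing the limit was not always enough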
ATG4B inh – ATG4B protease inhibitors, primary screen, biochemical, fluorescence, uHTS; Cysteine protease ATG4B (Homo sapiens), Q9Y4P1; ATG4B cleavage of LC3-PLA2, NBD-HPC fluorescence, 1 h; inhibition, % at 8.33 µM; 340,000 tested, 0.51% active; AID 504462, 2011; in the data active = inhibition above about 40%
Target sequence (Q9Y4P1 whole entry, looked up): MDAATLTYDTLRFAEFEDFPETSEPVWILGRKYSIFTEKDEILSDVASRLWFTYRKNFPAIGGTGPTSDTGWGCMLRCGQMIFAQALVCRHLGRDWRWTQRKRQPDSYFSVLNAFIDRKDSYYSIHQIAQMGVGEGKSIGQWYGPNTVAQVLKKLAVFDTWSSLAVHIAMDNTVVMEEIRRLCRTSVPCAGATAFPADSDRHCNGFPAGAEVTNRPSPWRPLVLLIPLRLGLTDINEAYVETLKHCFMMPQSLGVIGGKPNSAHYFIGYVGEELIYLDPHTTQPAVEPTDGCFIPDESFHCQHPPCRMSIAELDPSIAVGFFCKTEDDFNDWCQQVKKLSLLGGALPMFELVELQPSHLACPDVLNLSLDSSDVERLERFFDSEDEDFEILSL
Hits are given with their value; 0 = inactive; - = no result shown. Shown are actives, neighbours in structure and some others; about 1.6% of the full set was active somewhere.

SMILES	PKA-R1A activ	PKA-R2B act	VLA-4 inh	CendR NRP1 mod	ATG4B inh
COc1ccc(S(=O)(=O)CC(=O)c2cc3cc(Br)ccc3oc2=O)cc1	0	0	0	0	0
CC1CCCC(NC(=O)CCN2C(=O)COc3ccccc32)C1C (stereo not drawn)	0	0	-	0	-
O=c1c(OCc2ccccc2)cccn1Cc1ccccc1	0	0	-	0	-
O=C(Cc1ccc([N+](=O)[O-])cc1)Nc1cccc(C(=O)N2CCCCC2)c1	0	0	0	25.6	0
COc1ccc(/C=N/NC(=O)c2cccc(NC(=O)c3ccccc3Cl)c2)c(OC)c1	0	0	0	32	0
Cc1ccccc1N1CCN(C2CCCN(C(=O)CCc3c(C)noc3C)C2)CC1 (stereo not drawn)	0	0	0	0	0
Cc1nnc(N2CCC(C(=O)N3CCCCC3)CC2)c2nn(-c3ccc(Cl)cc3)c(C)c12	0	0	0	0	53
COc1ccc(NC(=O)CNc2ccc(OC)c(S(=O)(=O)N3CCOCC3)c2)cc1	0	0	-	0	-
CCCC1CC(CSC(=N)N)OC1=O (stereo not drawn)	0	0	0	27.2	0
CCOC(=O)Cc1c(C)c2c(C)[nH]nc2oc1=O	0	0	0	43	0
Cn1c(CNC(=O)CCNC(=O)c2cccc(Br)c2)cc(=O)n(C)c1=O	0	0	0	0	0
O=C(Nc1cccc(F)c1)NC1(C(=O)N2CCC(O)CC2)CCCCC1	0	0	0	24	0
Cc1sc(NC(=O)c2ccc(=O)n(C)n2)nc1-c1ccccc1	0	0	0	0	0
CCn1c(SC(C)C(=O)Nc2nccs2)nnc1-c1ccncc1 (stereo not drawn)	0	0	0	24	0
COc1ccc(CCN=C(N)NS(=O)(=O)c2cccs2)cc1OC	0	0	0	20.0	0
CC(=O)c1ccc(NC(=O)NC2CCCc3ccccc32)cc1 (stereo not drawn)	0	0	0	0	0
O=C(NCc1ccc(C(F)(F)F)cc1)c1ccc(-c2cccnc2)c2ccoc12	-	-	-	0	-
COc1cccc(NC(=O)CN(C)C(=O)c2c(-c3ccccc3)noc2C)c1	0	0	0	0	0
CC(=O)C1=CCC(c2ccc(Cl)cc2)N(S(=O)(=O)c2ccccc2)C1 (stereo not drawn)	-	-	-	0	-
CCOc1ccccc1NC(=O)c1cccc(S(=O)(=O)N(Cc2ccccc2)c2ccccc2OC)c1	0	0	0	30	0
Oc1cc2ccccc2cc1-c1n[nH]c(=S)n1Cc1ccco1	0	0	0	21.1	0
O=c1[nH]c(=O)n(C2OC(CO)C(O)C2O)c2c1CCCC2 (stereo not drawn)	-	-	-	22.9	-
CCNc1cc2oc(=O)c(CN3CCOCC3)c(C)c2cc1C	0	0	0	25	0
CCOC(=O)c1ccc(-c2c(-c3cc(OC)c(OC)c(OC)c3)noc2C)cc1F	0	0	0	25	0
CCCc1nnc(NC(=O)CSc2nnc(-c3ccco3)n2C)s1	0	0	0	0	0
SMILES	PKA-R1A activ	PKA-R2B act	VLA-4 inh	CendR NRP1 mod	ATG4B inh
COc1cc(C(N)=O)cc(Br)c1OC	0	0	0	25	0
C[C@H](CO)N1C[C@H](C)[C@@H](CN(C)S(=O)(=O)c2ccc3ccccc3c2)OCc2cnnn2CCCC1=O	0	0	-	0	-
CCc1nc(SCC(=O)Nc2ccc(F)cc2)c2c(=O)n(C)c(=O)n(C)c2n1	0	0	0	0	0
CC1(C(=O)Nc2ccc3c(c2)OCCO3)CSCC(=O)N1CCc1ccccc1F (stereo not drawn)	-	-	-	0	-
CCCCCCCCCOC(=O)C(CC(=O)O)N1CCOCC1 (stereo not drawn)	0	0	0	32	0
Cc1cc(C)n(CC2CC(=O)N(c3ccccc3)C2=O)n1 (stereo not drawn)	0	0	0	29	0
Cc1coc2c1c(C)cc1oc(=O)c(CC(=O)NCCC(=O)O)c(C)c12	0	0	0	19.7	0
CC(C)CN=CC1=C(O)c2ccccc2C1=O	0	0	0	23.4	0
CC1=CC(Cc2ccccc2)N(C)C(C(N)=O)C1 (stereo not drawn)	-	-	-	0	-
Cc1ccccc1S(=O)(=O)N1C[C@@H]2C(C(=O)C[C@@H]3C(=O)N(C)C(=O)[C@@H]32)[C@@H]1c1ccc(Cl)cc1 (stereo partly drawn)	-	-	-	0	-
Cc1ccc(-n2c(SCC(=O)c3c(N)n(C4CC4)c(=O)[nH]c3=O)nnc2N2CCOCC2)cc1	0	0	-	0	0
Cc1ccc2nc(-c3ccc(C#N)cc3)c(Cc3ccccc3C(F)(F)F)n2c1	-	-	-	0	-
O=C(O)c1ccccc1SCC(=O)N1CCCCC1	0	0	0	27.6	0
CCC(=O)N1CCC(C)(C(=O)Nc2ccc3c(c2)OCO3)C1 (stereo not drawn)	-	-	-	0	-
CCOc1ccc(Cl)cc1-c1cc(C(=O)NCc2ccccc2OC)[nH]n1	-	-	-	0	-
Fc1ccc(-c2cc(C(F)(F)F)nc(NCc3cccs3)n2)cc1	0	0	0	30	0
C#CCOCCOCCOCCNc1nc(N2CCN(C(=O)CCCCCCCCCCNC(=O)[C@@H](CCSC)n3cc(CCO)nn3)CC2)nc(N2CCN(C(=O)CCCCCCCCCCNC(=O)[C@H](CCCN=C(N)N)n3cc(C[C@@H](C)CC)nn3)CC2)n1	0	0	0	21	46
CN1CCN(C(=O)c2ccc(COc3ccc(C(C)(C)C)cc3)o2)CC1	0	0	0	23	0
CC(C)NC(=O)[C@]1(C)CCC[C@@]2(C)C3CC[C@@]4(C)C[C@]3(CCC21)CC4=O (stereo partly drawn)	0	0	0	0	0
C[C@H](CO)N1C[C@H](C)[C@@H](CN(C)Cc2cncnc2)Oc2cc(Br)ccc2S1(=O)=O	0	0	-	0	-
Cc1ccc(-n2nc3c(c2NC(=O)c2c(-c4ccccc4Cl)noc2C)CSC3)cc1	-	-	0	-	43
O=C(Nc1cc(-c2ccccc2)[nH]n1)c1ccccc1	0	0	0	25.1	0
COc1ccc(S(=O)(=O)N(CC(=O)NC2CCCCC2)c2ccc(F)cc2)cc1	0	0	0	0	0
COc1ccccc1CN1C(=NC(=O)CCC2CCCC2)SC2CS(=O)(=O)CC21 (stereo not drawn)	0	0	0	0	0
CCOC(=O)CSc1nc(C)c(C(C)=O)cc1C(N)=O	0	0	0	0	0
SMILES	PKA-R1A activ	PKA-R2B act	VLA-4 inh	CendR NRP1 mod	ATG4B inh
O=C(NCc1ccccc1)C(c1cccnc1)N(C(=O)c1ccccn1)c1ccccc1F (stereo not drawn)	0	0	0	26	0
CCCCN(Cc1ccccc1)C(=O)CCN1C(=O)C2C3C=CC(C3)C2C1=O (stereo not drawn)	0	0	0	0	0
COc1ccccc1NS(=O)(=O)c1cc([N+](=O)[O-])ccc1N/N=C/c1c(C)[nH]c2ccccc12	0	0	0	0	0
CCCSc1ccc(C(=O)Nc2ccc(Cl)cc2)cn1	0	0	0	28.0	0
O=C(c1cccc(Cl)c1)N(Cc1ccco1)C1CCS(=O)(=O)C1 (stereo not drawn)	0	0	0	0	0
CC(=O)c1cccc(S(=O)(=O)N2CCC(C(=O)O)(c3ccccc3)CC2)c1	0	0	0	24.5	0
